Values joined by “and” are separate entries in the source; they are usually repeats but may differ in a detail not shown here. Equal values may be shown once. The whole screen tested about 5,500 compounds, of which about 2,000 (36%) were called active. Not shown: some 18% with an inconclusive outcome. Rule as the data show it: active = normalized growth mostly below about 0.91 (no sharp cut-off); inconclusive = no clear call, values can overlap the other calls; inactive = mostly above about 0.92. The list shows a part of the results.
Assay: chemical genetic growth profiling, strain panel (AID 1159580);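 also: tested at 20 µM; growth read once vehicle control cultures reached saturation at 30 °C; 1 = growth at the plate median or of vehicle wells; lower values mean less growth of the strain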
Conditions: S. cerevisiae deletion strains, growth OD
[1] = locus YGR229C, strain SMI1, active compounds read low
[2] = locus YMR307W, strain GAS1, active compounds read low
[3] = locus YNL153C, strain GIM3, active compounds read low

Measured: normalized growth

COc1cc2c(c(OC)c1OC)-c1ccc(OC)c(=O)cc1[C@@H](NC(C)=O)CC2
inactive: locus YAL013W, strain DEP1, active compounds read low 1.02 | locus YAL021C, strain ccr4, active compounds read low 1.01 | locus YAL026C, strain drs2, active compounds read low 1 | locus YAL030W, strain snc1, active compounds read low 0.988 | locus YBL061C, strain skt5, active compounds read low 1 | locus YBR009C, strain hhf1, active compounds read low 0.985 | locus YBR021W, strain FUR4, active compounds read low 1.04 | locus YBR023C, strain chs3, active compounds read low 0.998 | locus YBR171W, strain sec66, active compounds read low 1.01 | locus YBR229C, strain ROT2, active compounds read low 1.02 | locus YBR231C, strain swc5, active compounds read low 1.02 | locus YBR279W, strain paf1, active compounds read low 1 | locus YCL011C, strain gbp2, active compounds read low 1 | locus YCL016C, strain dcc1, active compounds read low 0.986 | locus YCL029C, strain bik1, active compounds read low 1.03 | locus YCL069W, strain vba3, active compounds read low 1 | locus YCR088W, strain abp1, active compounds read low 1.01 | locus YDL005C, strain med2, active compounds read low 1.01 | locus YDL035C, strain GPR1, active compounds read low 1.02 | locus YDL040C, strain nat1, active compounds read low 1.01 | locus YDL074C, strain BRE1, active compounds read low 1.04 | locus YDL101C, strain DUN1, active compounds read low 1.02 | locus YDL134C, strain PPH21, active compounds read low 1.02 | locus YDL185W, strain tfp1, active compounds read low 1.04 | locus YDL192W, strain arf1, active compounds read low 1.02 | locus YDR001C, strain nth1, active compounds read low 1.02 | locus YDR069C, strain doa4, active compounds read low 1.04 | locus YDR101C, strain arx1, active compounds read low 1.02 | locus YDR137W, strain rgp1, active compounds read low 0.988 | locus YDR159W, strain sac3, active compounds read low 0.999 | locus YDR162C, strain NBP2, active compounds read low 1.03 | locus YDR195W, strain ref2 0.974 | locus YDR297W, strain sur2, active compounds read low 1.01 | locus YDR318W, strain mcm21, active compounds read low 1.03 | locus YDR334W, strain swr1, active compounds read low 1.01 | locus YDR335W, strain msn5, active compounds read low 0.998 | locus YDR388W, active compounds read low 1.03 | locus YDR392W, strain spt3, active compounds read low 0.968 | locus YDR502C, strain sam2, active compounds read low 1.02 | locus YEL003W, strain gim4, active compounds read low 1 | locus YEL037C, strain rad23, active compounds read low 1.01 | locus YEL061C, strain CIN8 (second series), active compounds read low 0.999 | locus YEL061C, strain CIN8, active compounds read low 1.01 | locus YER015W, strain faa2, active compounds read low 1.01 | locus YER016W, strain bim1, active compounds read low 0.963 | locus YER110C, active compounds read low 1.02 | locus YER111C, strain swi4, active compounds read low 1.02 | locus YER155C, strain BEM2 (second series), active compounds read low 1.02 | locus YER155C, strain BEM2, active compounds read low 1.01 | locus YER167W, strain BCK2, active compounds read low 1.02 | locus YFR010W, strain ubp6, active compounds read low 1.01 | locus YGL078C, strain dbp3, active compounds read low 1.03 | locus YGL086W, strain mad1, active compounds read low 1.02 | locus YGL167C, strain pmr1, active compounds read low 1.02 | locus YGL173C, strain kem1, active compounds read low 1.03 | locus YGL227W, strain vid30, active compounds read low 1.01 | locus YGL240W, strain doc1, active compounds read low 1.03 | locus YGL248W, strain PDE1, active compounds read low 1.03 | locus YGL253W, strain hxk2, active compounds read low 1 | locus YGR078C, strain PAC10, active compounds read low 1.03 | locus YGR135W, strain pre9, active compounds read low 1.03 | [1] 1.02 | locus YGR252W, strain gcn5, active compounds read low 1.07 | locus YHR013C, strain ard1, active compounds read low 0.986 | locus YHR027C, strain rpn1, active compounds read low 1.01 | locus YHR030C, strain SLT2, active compounds read low 1.01 and 1.04 | locus YHR079C, strain IRE1 (second series), active compounds read low 1.04 | locus YHR079C, strain IRE1, active compounds read low 1.04 | locus YHR094C, strain hxt1, active compounds read low 1.02 | locus YHR129C, strain ARP1, active compounds read low 1.01 | locus YHR142W, strain chs7, active compounds read low 0.996 | locus YHR200W, strain rpn10, active compounds read low 1.03 | locus YIL066C, strain RNR3, active compounds read low 1.02 | locus YIL073C, strain SPO22, active compounds read low 1.04 | locus YIL125W, strain kgd1, active compounds read low 1.03 | locus YIR030C, strain dcg1, active compounds read low 1.04 | locus YJL092W, strain hpr5, active compounds read low 1.01 | locus YJL095W, strain BCK1 (second series), active compounds read low 1 | locus YJL095W, strain BCK1, active compounds read low 1.04 and 1.02 | locus YJL115W, strain asf1, active compounds read low 1.02 | locus YJL129C, strain trk1, active compounds read low 1.01 | locus YJL134W, strain LCB3, active compounds read low 1.02 | locus YJL154C, strain vps35, active compounds read low 0.995 | locus YJL164C, strain tpk1, active compounds read low 0.984 | locus YJL166W, strain qcr8, active compounds read low 1.02 | locus YJL168C, strain set2, active compounds read low 1.02 | locus YJL187C, strain SWE1 (second series), active compounds read low 1.03 | locus YJR043C, strain POL32, active compounds read low 1 | locus YJR066W, strain TOR1, active compounds read low 0.988 | locus YJR075W, strain HOC1, active compounds read low 1.02 | locus YKL009W, strain mrt4, active compounds read low 1.01 | locus YKL068W, active compounds read low 1.03 | locus YKL085W, strain MDH1 (second series), active compounds read low 1.06 | locus YKL085W, strain MDH1, active compounds read low 1.06 | locus YKL160W, strain elf1, active compounds read low 1.02 | locus YKL190W, strain CNB1, active compounds read low 1.01 | locus YKR001C, strain vps1, active compounds read low 1.03 | locus YKR026C, strain gcn3, active compounds read low 1.06 | locus YKR091W, strain srl3, active compounds read low 0.985 | locus YLL001W, strain dnm1, active compounds read low 1.01 | locus YLL026W, active compounds read low 0.991 | locus YLL041C, strain sdh2, active compounds read low 1.01 | locus YLR027C, strain aat2, active compounds read low 1.01 | locus YLR039C, strain RIC1, active compounds read low 1.05 | locus YLR058C, strain SHM2, active compounds read low 1.03 | locus YLR102C, strain apc9, active compounds read low 1.03 | locus YLR113W, strain HOG1, active compounds read low 1.04 | locus YLR221C, strain rsa3, active compounds read low 0.997 | locus YLR258W, strain gsy2, active compounds read low 1.01 | locus YLR262C, strain YPT6 (second series), active compounds read low 1.04 | locus YLR262C, strain YPT6, active compounds read low 1.04 | locus YLR268W, strain sec22, active compounds read low 1.04 | locus YLR320W, strain mms22, active compounds read low 1.01 | locus YLR330W, strain CHS5, active compounds read low 1.02 | locus YLR342W, strain FKS1 (second series), active compounds read low 1.03 | locus YLR342W, strain FKS1, active compounds read low 1.01 | locus YLR357W, strain rsc2, active compounds read low 1.02 | locus YLR370C, strain arc18, active compounds read low 1.01 | locus YLR371W, strain rom2, active compounds read low 1.03 | locus YLR384C, strain iki3, active compounds read low 1.02 | locus YLR418C, strain cdc73, active compounds read low 1.06 | locus YML016C, strain PPZ1, active compounds read low 1.03 | locus YML032C, strain rad52, active compounds read low 1.02 | locus YML120C, strain ndi1, active compounds read low 1.02 | locus YML124C, strain tub3, active compounds read low 1.03 | locus YMR058W, strain fet3, active compounds read low 1.01 | locus YMR078C, strain ctf18, active compounds read low 1.04 | locus YMR125W, strain sto1, active compounds read low 1.01 | locus YMR129W, active compounds read low 1.02 | locus YMR205C, strain PFK2, active compounds read low 1 | locus YMR223W, strain ubp8, active compounds read low 1.04 | locus YMR231W, strain pep5, active compounds read low 1.01 | [2] 0.99 | locus YNL067W, strain RPL9B, active compounds read low 1.03 | locus YNL071W, strain lat1, active compounds read low 1 | locus YNL128W, strain TEP1, active compounds read low 1.03 | [3] 1.02 | locus YNL183C, strain NPR1, active compounds read low 0.99 | locus YNL209W, strain ssb2, active compounds read low 1 | locus YNL233W, strain BNI4, active compounds read low 1.02 | locus YNL248C, strain rpa49, active compounds read low 0.947 | locus YNL250W, strain rad50, active compounds read low 1 | locus YNL271C, strain bni1, active compounds read low 1.04 | locus YNL298W, strain CLA4, active compounds read low 1.03 | locus YNL307C, strain MCK1, active compounds read low 1.03 | locus YNL322C, strain KRE1 (second series), active compounds read low 1.02 | locus YNR049C, strain mso1, active compounds read low 1.03 | locus YNR052C, strain pop2, active compounds read low 1.02 | locus YOL012C, strain htz1 0.756 | locus YOL147C, strain pex11, active compounds read low 1.04 | locus YOR001W, strain rrp6, active compounds read low 1.02 | locus YOR061W, strain CKA2, active compounds read low 1.03 | locus YOR069W, strain VPS5, active compounds read low 1.01 | locus YOR070C, strain gyp1, active compounds read low 0.995 | locus YOR080W, strain dia2, active compounds read low 1.02 | locus YOR083W, strain WHI5, active compounds read low 1.02 | locus YOR106W, strain vam3, active compounds read low 1.03 | locus YOR136W, strain idh2, active compounds read low 1.02 | locus YOR144C, strain elg1, active compounds read low 1.03 | locus YOR184W, strain ser1, active compounds read low 1.04 | locus YOR231W, strain MKK1, active compounds read low 1.03 | locus YOR265W, strain rbl2, active compounds read low 1.01 | locus YOR270C, strain vph1, active compounds read low 1.01 | locus YOR290C, strain snf2, active compounds read low 1.01 | locus YOR316C, strain cot1, active compounds read low 1.04 | locus YPL051W, strain arl3, active compounds read low 1.02 | locus YPL055C, strain LGE1, active compounds read low 1.04 | locus YPL078C, strain atp4, active compounds read low 1.02 | locus YPL106C, strain sse1, active compounds read low 0.989 | locus YPL240C, strain hsp82, active compounds read low 1 | locus YPL241C, strain CIN2, active compounds read low 1.01 | locus YPL256C, strain CLN2, active compounds read low 1.12 | locus YPR119W, strain clb2, active compounds read low 1.03 | locus YPR141C, strain kar3, active compounds read low 1.05 | locus YPR163C, strain tif3, active compounds read low 1.04 | locus YPR167C, strain met16, active compounds read low 1.04 | strain wtn01, active compounds read low 1.01

COc1cc2c(c(OC)c1OC)-c1ccc(OC)c(=O)cc1C(NC(C)=O)CC2 (stereo not drawn)
inactive: locus YAL040C, strain CLN3, active compounds read low 0.95 | locus YDR150W, strain NUM1, active compounds read low 1.03 | locus YDR363W, strain ESC2, active compounds read low 1 | locus YER002W, strain NOP16, active compounds read low 1.01 | [1] 1 | [2] 0.984 | [3] 1.06 | locus YNL175C, strain NOP13, active compounds read low 1.01 | locus YNL197C, strain WHI3, active compounds read low 1.01 | locus YNL224C, strain SQS1, active compounds read low 1 | locus YOR083W, strain WHI5 (second series), active compounds read low 1.02
